An excerpt weighted towards active compounds, which were near 17% of everything screened.
TDP1 cell CPT – growth inhibition of DT40 Tdp1-/-;hTDP1 cells with camptothecin (screen for TDP1 inhibitors) | chicken DT40 Tdp1-/-;hTDP1 cells + 20 nM CPT, ATP luminescence, 48 h | Potency, µM (doses to about 46.2 µM), without a hit: at the top dose activity change, negative = growth inhibition, actives largely listed as inhibitors | hit rate 12% among 420,000; note: % is set by controls: 0 for no effect and ±100 for the full control effect; nearly all actives have a fitted effect of over 55% in size
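Chicken DT40 Tdp1-/- cells stably complemented with human TDP1 were seeded at 400 cells/well in medium containing 20 nM camptothecin, exposed to pin-transferred compounds, and grown at 37 °C for at least 48 hr. Viability was read as ATP luminescence.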
TGFb SMAD3 inh – TGF-b pathway inhibition; HepG2 CAGA-GFP TGF-b/SMAD3 reporter, GFP fluorescence, 18 h; TGF-beta stimulated, 500 pg/mL final; Potency, µM (titrated, usually from 46.1 µM), inactives show top-dose activity, negative = inhibition, most hits filed as inhibitors; hit rate 1.2% among 410,000; AID 588855; note: % is set by controls: 0 for no effect and ±100 for the full control effect; nearly all actives have a fitted effect of over 65% in size
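Per well, imaged GFP fluorescence of HEPG2 CAGA-GFP cells gives the signal; cells get compound, then TGF-beta (500 pg/mL final), 18 h at 37 degrees C; %Activity versus -TGF-beta and +DMSO controls.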
HT1080NT lethal – kills 2HG-producing HT-1080-NT fibrosarcoma cells. HT-1080-NT fibrosarcoma viability, CellTiter-Glo ATP luminescence, 48 h. Potency, µM (titrated, usually from 46.1 µM), inactives show at the top dose activity, negative = less viability, most hits filed as cytotoxic. hit rate 1.6% among 360,000. AID 686970;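 note: NT is the 2HG producing partner of a matched IDH1 knockdown line; 0% = DMSO-treated cells and -100% = media-only wells without cells; nearly all actives have a fitted effect of over 55% in size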
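Toxicity toward the 2HG-producing NT line was scored as %Activity, normalised to DMSO and no-cell wells, from CellTiter-Glo luminescence after 48 hours' treatment.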
HT1080 IDH1KD tx – HT-1080 IDH1 knockdown cell toxicity (counter line). HT-1080 IDH1 knockdown viability, ATP luminescence, 48 h. Potency, µM (top dose mostly 46.1 µM), for inactives: at the top dose activity, negative = toxicity, hits mostly cytotoxic. hit rate 2% among 360,000. AID 686971;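 note: 0% = DMSO wells and -100% = cell-free medium wells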
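IDH1KD HT-1080 cells, 750/well, RPMI + 5% FBS; compound pinned after 2 h settling; 48 h, 37 °C; CellTiter-Glo luminescence; % activity normalised to DMSO and no-cell wells; curves fitted, classed by r2 and efficacy.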
HepG2 tox – kills HepG2 cells in TGF-b inhibitor counter-screen | HepG2 CAGA-GFP viability, ATP luminescence, 18 h | hit rate 0.76% among 410,000 | AID 588856 | Potency, µM (doses to about 46.1 µM), without a hit: top-dose activity change, negative = cytotoxicity, actives largely listed as cytotoxic
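HepG2 CAGA-GFP cells (1000/well, DMEM with 1% FBS) received compound, then TGF-beta at 500 pg/mL final, and were incubated 18 hours at 37 degrees C. Viability was read by CellTiter-Glo luminescence. Media-only wells were set as complete cell-killing and DMSO as no toxicity.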
DT40 TDP1 no CPT – qHTS for Inhibitors of human tyrosyl-DNA phosphodiesterase 1 (TDP1): qHTS in cells in absence of CPT | DT40 Tdp1-/- hTDP1 cells, no CPT, ATP luminescence, 48 h | hit rate 15% among 420,000 | Potency, µM (series often up to 46.2 µM), inactives show top-dose activity change, negative = growth inhibition, most hits filed as inhibitors | AID 686978, 2013; note: % is set by controls: 0 for no effect and ±100 for the full control effect; nearly all actives have a fitted effect of over 55% in size
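No-CPT arm: Tdp1-/-;hTDP1 DT40 cells (400/well) plus compounds, incubated ≥48 hr at 37 °C. Readout CellTiter-Glo luminescence.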
* = called active by the depositor; ! = a repeat was not active; [ ] = dose if it differs, or a comment. Calls come from the whole dose curve; as a rule, active = well fitted curve in the direction sought with a large enough effect; inconclusive = small, poorly fitted or top-dose-only effect, or another doubt; inactive = no such curve, though single readings can be large; an effect the other way counts as inactive or inconclusive. Potency is the fitted concentration of half-maximal effect.

Results for O=C(c1ccc(-c2ccccc2)cc1)C1CCCN(Cc2ccncc2)C1 (stereo not drawn) ?
TDP1 cell CPT: 16µM*; TGFb SMAD3 inh: -24%; HT1080NT lethal: inconclusive; HT1080 IDH1KD tx: -21%; HepG2 tox: -27%; DT40 TDP1 no CPT: inconclusive

What do the screens show for `CCn1c2ccccc2c2nnc(SCC(=O)c3ccccc3)nc21`?
TDP1 cell CPT: inconclusive; TGFb SMAD3 inh: -2%; HT1080NT lethal: 7%; HT1080 IDH1KD tx: 3%; HepG2 tox: 2%; DT40 TDP1 no CPT: inconclusive

What do the screens show for `CCC(C)(C)C1CCc2[nH]nc(C(=O)NCCCNC(=O)OC(C)(C)C)c2C1` (stereo not drawn)?
TDP1 cell CPT: inconclusive; TGFb SMAD3 inh: -7%; HT1080NT lethal: -6%; HT1080 IDH1KD tx: -4%; HepG2 tox: 30%; DT40 TDP1 no CPT: 18µM*

Results for COc1ccc(CN2CCN(Cc3ccccc3F)CC2)c(OC)c1 ?
TDP1 cell CPT: -14%; TGFb SMAD3 inh: -17%; HT1080NT lethal: -19%; HT1080 IDH1KD tx: -18%; HepG2 tox: -23%; DT40 TDP1 no CPT: inconclusive

Results for COc1ccccc1N(C)S(=O)(=O)c1ccc(C)c(C(=O)N2CCCCCC2)c1 ?
TDP1 cell CPT: 7.3µM*; TGFb SMAD3 inh: -2%; HT1080NT lethal: 3%; HT1080 IDH1KD tx: 2%; HepG2 tox: -6%; DT40 TDP1 no CPT: 7.3µM*

Results for Cc1ccc(S(=O)(=O)N(CC(=O)Nc2ccc3c(c2)OCO3)c2cc(Cl)cc(Cl)c2)cc1 ?
TDP1 cell CPT: inconclusive; TGFb SMAD3 inh: inconclusive; HepG2 tox: -13%; DT40 TDP1 no CPT: inconclusive

Results for CC1(C(=O)NCc2ccc(C(F)(F)F)cc2)CCN1C1Cc2ccccc2C1 (stereo not drawn) ?
TDP1 cell CPT: inconclusive; TGFb SMAD3 inh: inconclusive; HT1080NT lethal: -32%; HT1080 IDH1KD tx: inconclusive; HepG2 tox: -22%; DT40 TDP1 no CPT: inconclusive

What do the screens show for `CC1(C(=O)NCc2ccco2)Cc2c(-c3cccc(C(N)=O)c3)ccnc2O1` (stereo not drawn)?
TDP1 cell CPT: 4.1µM*; TGFb SMAD3 inh: 25%; HT1080NT lethal: inconclusive; HT1080 IDH1KD tx: inconclusive; HepG2 tox: 2%; DT40 TDP1 no CPT: 5.8µM*

How did CCOC(=O)c1c(NC(=O)C2CCCN(S(=O)(=O)c3ccccc3)C2)sc2c1CCCC2 (stereo not drawn) do in these assays?
TDP1 cell CPT: 8.2µM*; TGFb SMAD3 inh: -18%; HT1080NT lethal: 4%; HT1080 IDH1KD tx: inconclusive; HepG2 tox: 4%; DT40 TDP1 no CPT: 9.2µM*

How did COc1ccc2nc(Cl)c(C=O)c(N3CCOCC3)c2c1 do in these assays?
TDP1 cell CPT: inconclusive; TGFb SMAD3 inh: 0%; HT1080NT lethal: 0%; HT1080 IDH1KD tx: -8%; HepG2 tox: -16%; DT40 TDP1 no CPT: 15µM*

What do the screens show for `C=CC[C@@H](CC(=O)N[C@H](CO)Cc1ccccc1)C(=O)N[C@@H](COC(=O)[C@@H](CC=C)CC(=O)OC(C)(C)C)Cc1c[nH]c2ccccc12`?
TDP1 cell CPT: 16µM*; TGFb SMAD3 inh: -18%; HT1080NT lethal: -5%; HT1080 IDH1KD tx: -9%; HepG2 tox: -27%; DT40 TDP1 no CPT: inconclusive

What do the screens show for `COc1cc2nc(N3CCOCC3)nc(NC3CCN(C)CC3)c2cc1OC`?
TDP1 cell CPT: 10µM*; HT1080NT lethal: 2%; HT1080 IDH1KD tx: -16%; DT40 TDP1 no CPT: 16µM*

What do the screens show for `O=C(c1cc(-c2ccc(O)cc2)on1)N1CCN(c2ccccc2)CC1`?
TDP1 cell CPT: 18µM*!; TGFb SMAD3 inh: -3%; HT1080NT lethal: -20%; HT1080 IDH1KD tx: -5%; HepG2 tox: -23%; DT40 TDP1 no CPT: inconclusive

How did CCCN(CC(=O)Nc1ccccc1C)C(=O)/C=C/c1ccc(OC)c(OC)c1 do in these assays?
TDP1 cell CPT: -29%; TGFb SMAD3 inh: -21%; HT1080NT lethal: -5%; HT1080 IDH1KD tx: -1%; HepG2 tox: -3%; DT40 TDP1 no CPT: -17%

Results for O=C(CSc1ncccn1)NCC1Cc2cccc(-c3ncccn3)c2O1 (stereo not drawn) ?
TDP1 cell CPT: 7%[9.04 µM]; DT40 TDP1 no CPT: 8%

Results for COCCn1c(=NC(=O)CCS(=O)(=O)c2ccccc2)sc2cc(C(=O)OC)ccc21 ?
TDP1 cell CPT: 5%; TGFb SMAD3 inh: 8%; HT1080NT lethal: 2%; HT1080 IDH1KD tx: 8%; HepG2 tox: 6%; DT40 TDP1 no CPT: 17%

What do the screens show for `CN(C)S(=O)(=O)c1ccc(C(=O)Nc2cc(S(=O)(=O)Nc3ccccc3Cl)ccc2N2CCCCC2)cc1`?
TDP1 cell CPT: 8.2µM*; TGFb SMAD3 inh: 6%; HT1080NT lethal: 8%; HT1080 IDH1KD tx: 2%; HepG2 tox: -12%; DT40 TDP1 no CPT: 16µM*

Results for CCOC(=O)Cn1c(=N)n(CCOc2ccc(Br)cc2)c2ccccc21 ?
TDP1 cell CPT: 23µM*; TGFb SMAD3 inh: -28%; HT1080NT lethal: 0%; HT1080 IDH1KD tx: -13%; HepG2 tox: -114%; DT40 TDP1 no CPT: 16µM*

How did CCOC(=O)[C@@H]1[C@H]2COc3cc(OC)ccc3[C@H]2N2C(=O)N(c3ccc(C(F)(F)F)cc3)C(=O)[C@@]12C do in these assays?
TDP1 cell CPT: inconclusive; TGFb SMAD3 inh: 6%; HT1080NT lethal: 0%; HT1080 IDH1KD tx: 1%; HepG2 tox: 15%; DT40 TDP1 no CPT: inconclusive

Results for COc1ccc(C(C(=O)Nc2c(C)cccc2C)n2c(=O)c(-c3ccco3)nc3ccccc32)cc1 (stereo not drawn) ?
TDP1 cell CPT: inconclusive; HT1080NT lethal: -17%; HT1080 IDH1KD tx: -8%; DT40 TDP1 no CPT: inconclusive

Results for CC(C)NC(=O)COC(=O)/C=C/c1ccco1 ?
TDP1 cell CPT: 16%; TGFb SMAD3 inh: -3%; HT1080NT lethal: 4%; HT1080 IDH1KD tx: 2%; HepG2 tox: -5%; DT40 TDP1 no CPT: -2%

How did Cc1ccc2oc(C(=O)Nc3ccc(S(=O)(=O)Nc4ncccn4)cc3)cc(=O)c2c1 do in these assays?
TDP1 cell CPT: -21%; TGFb SMAD3 inh: -4%; HepG2 tox: 7%; DT40 TDP1 no CPT: -27%

Bioassay records (PubChem BioAssay)
